Results reported in PubChem BioAssay (NCI).
This is part of a sample that, as a whole, favours compounds with a hit. Of some 83,000 tested, about 20% had one in any assay.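 Cells were grown in 96-well plates and exposed to the test compound at a single concentration for 48 hours; results are reported as percent growth, with values below 10 considered active.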 A number with no mark means an inactive call. Activity calls are given as the source filed them.

Columns and labels:
Experiment in all cases: NCI-60 one-dose screen, 48 h (100 = growth as untreated, 0 = no growth, -100 = all killed)
Settings in all cases: 10 µM unless noted
NCI-H23 lung = system: NCI-H23 lung
NCI-H226 lung = system: NCI-H226 lung
NCI-H322M lung = system: NCI-H322M lung
HOP-62 NSCLC = system: HOP-62 NSCLC
NCI-H460 lung = system: NCI-H460 lung
HOP-92 NSCLC = system: HOP-92 NSCLC
NCI-H522 lung = system: NCI-H522 lung
A549/ATCC NSCLC = system: A549/ATCC NSCLC
786-0 renal = system: 786-0 renal
COLO 205 colon = system: COLO 205 colon

Question: For `Clc1ccc(Nc2nnc(-c3c[nH]c4ccccc34)o2)cc1`, which growth (NCI-H23 lung) is on record?
Answer: 77.9%

Question: And the growth (NCI-H226 lung)?
Answer: 66.7%

Question: And the growth (NCI-H322M lung)?
Answer: 91.3%

Question: What about the growth (HOP-62 NSCLC) of the same compound?
Answer: 67.8%

Question: And the growth (NCI-H460 lung)?
Answer: 83%

Question: What about the growth (HOP-92 NSCLC) of the same compound?
Answer: 70.9%

Question: What about the growth (NCI-H522 lung) of the same compound?
Answer: 24.2%

Question: And the growth (A549/ATCC NSCLC)?
Answer: 68.6%

Question: What about the growth (786-0 renal) of the same compound?
Answer: 90.1%

Question: And the growth (COLO 205 colon)?
Answer: 116%

Question: With `Cc1ccc(-c2cc(C(=O)N=Nc3c(O)[nH]c4ccc(F)cc34)c3ccccc3n2)cc1` as the compound, how does the growth (NCI-H23 lung) read?
Answer: 15.1%

Question: And the growth (NCI-H226 lung)?
Answer: 59%

Question: What about the growth (NCI-H322M lung) of the same compound?
Answer: 44.4%

Question: What about the growth (HOP-62 NSCLC) of the same compound?
Answer: 6.08% (active)

Question: And the growth (NCI-H460 lung)?
Answer: 1.25% (active)

Question: And the growth (HOP-92 NSCLC)?
Answer: 104%

Question: And the growth (NCI-H522 lung)?
Answer: 25.5%

Question: What about the growth (A549/ATCC NSCLC) of the same compound?
Answer: 11.2%

Question: And the growth (786-0 renal)?
Answer: 44%

Question: What about the growth (COLO 205 colon) of the same compound?
Answer: 73.9%

Question: With `Cc1ccc2nc(SCc3ccccc3F)n(-c3ccccc3)c(=O)c2c1` as the compound, how does the growth (NCI-H23 lung) read?
Answer: 93.9%

Question: And the growth (NCI-H226 lung)?
Answer: 96.7%

Question: What about the growth (NCI-H322M lung) of the same compound?
Answer: 97.1%

Question: And the growth (HOP-62 NSCLC)?
Answer: 95%

Question: And the growth (NCI-H460 lung)?
Answer: 105%

Question: And the growth (HOP-92 NSCLC)?
Answer: 82.1%

Question: What about the growth (NCI-H522 lung) of the same compound?
Answer: 87.8%

Question: What about the growth (A549/ATCC NSCLC) of the same compound?
Answer: 85.8%

Question: What about the growth (786-0 renal) of the same compound?
Answer: 94.9%

Question: What about the growth (COLO 205 colon) of the same compound?
Answer: 116%

Question: Which results are given for `FC(F)(F)c1cc2c(Cl)ncnc2n1CCC1CCOCC1`?
Answer: growth (NCI-H23 lung): -14.4% (active); growth (NCI-H226 lung): 39%; growth (NCI-H322M lung): -72.6% (active); growth (HOP-62 NSCLC): 6.11% (active); growth (NCI-H460 lung): -68.8% (active); growth (HOP-92 NSCLC): 71.5%; growth (NCI-H522 lung): -80% (active); growth (A549/ATCC NSCLC): 97.6%; growth (786-0 renal): 87.7%; growth (COLO 205 colon): 71.5%

Question: Which results are given for `O=C1CC(c2ccc(I)cc2)OC2C=Cc3ccccc3C12` (stereo not given)?
Answer: growth (NCI-H23 lung): 98.2%; growth (NCI-H226 lung): 90.7%; growth (NCI-H322M lung): 103%; growth (HOP-62 NSCLC): 98.7%; growth (NCI-H460 lung): 108%; growth (HOP-92 NSCLC): 101%; growth (NCI-H522 lung): 86.9%; growth (A549/ATCC NSCLC): 102%; growth (786-0 renal): 99.2%; growth (COLO 205 colon): 118%

Question: With `O=C(NNC(=O)c1ccc(OCc2nc3ccc(Cl)cc3[nH]2)cc1)Nc1ccc(Cl)c(Cl)c1` as the compound, how does the growth (NCI-H23 lung) read?
Answer: 47%

Question: And the growth (NCI-H226 lung)?
Answer: 93%

Question: What about the growth (NCI-H322M lung) of the same compound?
Answer: 47.6%

Question: And the growth (HOP-62 NSCLC)?
Answer: 65.4%

Question: What about the growth (NCI-H460 lung) of the same compound?
Answer: 27.5%

Question: What about the growth (HOP-92 NSCLC) of the same compound?
Answer: 62.1%

Question: And the growth (NCI-H522 lung)?
Answer: 60.4%

Question: What about the growth (A549/ATCC NSCLC) of the same compound?
Answer: 60.2%

Question: What about the growth (786-0 renal) of the same compound?
Answer: 80.8%

Question: And the growth (COLO 205 colon)?
Answer: 105%

Question: Which results are given for `Fc1ccc(Nc2nnc(-c3c[nH]c4ccccc34)o2)cc1`?
Answer: growth (NCI-H23 lung): 85.7%; growth (NCI-H226 lung): 70.2%; growth (NCI-H322M lung): 94.5%; growth (HOP-62 NSCLC): 71%; growth (NCI-H460 lung): 91.9%; growth (HOP-92 NSCLC): 58.2%; growth (NCI-H522 lung): 48.7%; growth (A549/ATCC NSCLC): 77.5%; growth (786-0 renal): 94.7%; growth (COLO 205 colon): 127%

Question: With `O=C(NN1C(=O)/C(=C/C=C/c2ccc([N+](=O)[O-])o2)SC1=S)c1ccc(O)cc1` as the compound, how does the growth (NCI-H23 lung) read?
Answer: -85.7% (active)

Question: What about the growth (NCI-H226 lung) of the same compound?
Answer: -86.3% (active)

Question: And the growth (NCI-H322M lung)?
Answer: -78.5% (active)

Question: What about the growth (HOP-62 NSCLC) of the same compound?
Answer: -99.5% (active)

Question: And the growth (NCI-H460 lung)?
Answer: -54% (active)

Question: What about the growth (HOP-92 NSCLC) of the same compound?
Answer: -81% (active)

Question: What about the growth (NCI-H522 lung) of the same compound?
Answer: -98.1% (active)

Question: What about the growth (A549/ATCC NSCLC) of the same compound?
Answer: -81.5% (active)

Question: What about the growth (786-0 renal) of the same compound?
Answer: -90.4% (active)

Question: What about the growth (COLO 205 colon) of the same compound?
Answer: -94.8% (active)

Question: What does the source list for `C[C@@H](Nc1c(C#N)cnc2ccc(-c3cnc4[nH]ncc4c3)cc12)c1ccccc1`?
Answer: growth (NCI-H23 lung): 21%; growth (NCI-H226 lung): -1.92% (active); growth (NCI-H322M lung): -2.29% (active); growth (HOP-62 NSCLC): 35.4%; growth (NCI-H460 lung): 15.4%; growth (HOP-92 NSCLC): -11.3% (active); growth (NCI-H522 lung): 13.1%; growth (A549/ATCC NSCLC): 5.68% (active); growth (786-0 renal): 11%; growth (COLO 205 colon): 84.2%

Question: Which results are given for `CC[C@]12C=CCN3CC[C@@]4(c5ccc(OC)cc5N(C)[C@H]4[C@@](O)(C(=O)OC)[C@@H]1OC(=O)CCCC[P+](c1ccc(F)cc1)(c1ccc(F)cc1)c1ccc(F)cc1)[C@@H]32`?
Answer: growth (NCI-H23 lung): 23.6%; growth (NCI-H226 lung): 38%; growth (NCI-H322M lung): 52.9%; growth (HOP-62 NSCLC): 50.9%; growth (NCI-H460 lung): 20.3%; growth (HOP-92 NSCLC): -12.2% (active); growth (NCI-H522 lung): -11.6% (active); growth (A549/ATCC NSCLC): 37.5%; growth (786-0 renal): 87.1%; growth (COLO 205 colon): -43.4% (active)

Question: Which results are given for `CC[C@@]12CC(C(=O)OC)=C3Nc4cc5c(cc4[C@@]34CCN(C[C@H]3O[C@H]31)[C@@H]24)[C@@H]1[C@H](O5)[C@@H](O)[C@@]2(CC)CC(C(=O)OC)=C3Nc4cc(O)ccc4[C@@]34CCN1[C@@H]24`?
Answer: growth (NCI-H23 lung): -53.9% (active); growth (NCI-H226 lung): -50.9% (active); growth (NCI-H322M lung): -43% (active); growth (HOP-62 NSCLC): -54.4% (active); growth (NCI-H460 lung): -26.6% (active); growth (HOP-92 NSCLC): -27.3% (active); growth (NCI-H522 lung): -44.9% (active); growth (A549/ATCC NSCLC): 4.31% (active); growth (786-0 renal): -89.3% (active); growth (COLO 205 colon): -61.5% (active)

Question: How did the growth (NCI-H23 lung) turn out when `Cc1nn(-c2ccccc2)c2nc(C)n(C(=O)N/N=C/c3cccc([N+](=O)[O-])c3)c(=O)c12` was run?
Answer: 77.7%

Question: And the growth (NCI-H226 lung)?
Answer: 105%

Question: What about the growth (NCI-H322M lung) of the same compound?
Answer: 91.7%

Question: What about the growth (HOP-62 NSCLC) of the same compound?
Answer: 98.6%

Question: And the growth (NCI-H460 lung)?
Answer: 93.7%

Question: And the growth (HOP-92 NSCLC)?
Answer: 103%

Question: And the growth (NCI-H522 lung)?
Answer: 47.4%

Question: What about the growth (A549/ATCC NSCLC) of the same compound?
Answer: 83.7%

Question: And the growth (786-0 renal)?
Answer: 108%

Question: What about the growth (COLO 205 colon) of the same compound?
Answer: 117%

Question: For `Cc1cn(-c2cc(NC(=O)c3ccc(C)c(-n4cc(-c5cnc6cccnn56)nn4)c3)cc(C(F)(F)F)c2)cn1`, which growth (NCI-H23 lung) is on record?
Answer: 56.9%

Question: And the growth (NCI-H226 lung)?
Answer: 68.8%

Question: And the growth (NCI-H322M lung)?
Answer: 106%

Question: What about the growth (HOP-62 NSCLC) of the same compound?
Answer: 80.5%

Question: What about the growth (NCI-H460 lung) of the same compound?
Answer: 102%

Question: And the growth (HOP-92 NSCLC)?
Answer: 53.9%

Question: What about the growth (NCI-H522 lung) of the same compound?
Answer: 81.4%

Question: What about the growth (A549/ATCC NSCLC) of the same compound?
Answer: 94.3%

Question: What about the growth (786-0 renal) of the same compound?
Answer: 95.4%

Question: What about the growth (COLO 205 colon) of the same compound?
Answer: 31%
